Experimental data: PubChem BioAssay (EPA / NIEHS)
Calls of active or inactive are those of the source. The calls were made as follows: active = hit-call score of the fitted dose curve at least 0.9, where 1 is the maximum; inactive = score below 0.9.

How the values were obtained:
Details in all cases: mRNA level, 48 h; actives raise or lower the signal
[1] = read-out: Heat shock 70 kDa protein 1 (HSPA1A), gene 3303; test: LTEA_HepaRG_HSPA1A: Life Technologies and Expression Analysis (LTEA) Assay for Heat shock 70 kDa protein 1 (HSPA1A) using HepaRG (AID 2283502)
Outline: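 Differentiated human HepaRG cells in serum-free induction medium were exposed in duplicate for 48 h to eight concentrations (top 100 uM, half-log steps, 0.5% DMSO). HSPA1A mRNA was quantified by qRT-PCR, normalized to ACTB, GAPDH and POLR2A, and fitted bidirectionally against DMSO.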

[2] = read-out: Hypoxia-inducible factor 1-alpha (Homo sapiens) (UniProt Q16665); test: LTEA_HepaRG_HIF1A: Life Technologies and Expression Analysis (LTEA) Assay for Hypoxia-inducible factor 1 (HIF1A) Trancription factor using HepaRG (AID 2283503)
Outline: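 HepaRG, 48 h exposure, 8-pt half-log series from 100 uM, 0.5% DMSO vehicle, duplicates. Readout: HIF1A transcript by qRT-PCR (Fluidigm array), housekeeping-normalised. Bidirectional curve fit vs DMSO baseline.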

[3] = read-out: 3-Hydroxy-3-Methylglutaryl-CoA Synthase 2 (HMGCS2), HMGCS2 (gene 3158); test: LTEA_HepaRG_HMGCS2: Life Technologies and Expression Analysis (LTEA) Assay for 3-Hydroxy-3-Methylglutaryl-CoA Synthase 2 (HMGCS2) using HepaRG (AID 2283504)
Outline: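 Human HepaRG cells in serum-free induction medium were exposed in duplicate for 48 h to 8-point half-log series from 100 uM top in 0.5% DMSO. HMGCS2 mRNA measured by TaqMan qRT-PCR, normalised to ACTB, GAPDH, POLR2A; bidirectional fit versus DMSO.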

[4] = read-out: HGF (gene 3082); test: LTEA_HepaRG_HGF: Life Technologies and Expression Analysis (LTEA) Assay for Hepatocyte Growth Facto (HGF) using HepaRG (AID 2283505)
Outline: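 Differentiated HepaRG cells in serum-free induction medium exposed 48 h in duplicate, 8 half-log concentrations from 100 uM in 0.5% DMSO. HGF mRNA by qRT-PCR, normalised to ACTB, GAPDH, POLR2A; bidirectional fitting.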

[5] = read-out: Insulin Like Growth Factor 1 (IGF1), IGF1 (gene 3479); test: LTEA_HepaRG_IGF1: Life Technologies and Expression Analysis (LTEA) Assay for Insulin Like Growth Factor 1 (IGF1) using HepaRG (AID 2283506)
Outline: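 Differentiated human HepaRG cells were dosed for 48 h in serum-free induction medium with 0.5% DMSO, eight half-log concentrations up to 100 uM, in duplicate. IGF1 mRNA was quantified by qRT-PCR normalized to ACTB, GAPDH, POLR2A; bidirectional fitting versus DMSO.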

[6] = read-out: Intercellular Adhesion Molecule 1 (ICAM1), ICAM1 (gene 3383); test: LTEA_HepaRG_ICAM1: Life Technologies and Expression Analysis (LTEA) Assay for Intercellular Adhesion Molecule 1 (ICAM1) using HepaRG (AID 2283507)
Outline: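 Differentiated human HepaRG cells in serum-free induction medium exposed 48 h in duplicate to 8 half-log concentrations (top 100 uM, 0.5% DMSO). ICAM1 mRNA quantified by TaqMan qRT-PCR, normalized to ACTB, GAPDH and POLR2A; bidirectional fitting versus DMSO.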

[7] = read-out: Insulin-like growth factor-binding protein 1 (IGFBP1), IGFBP1 (gene 3484); test: LTEA_HepaRG_IGFBP1: Life Technologies and Expression Analysis (LTEA) Assay for Insulin-like growth factor-binding protein 1 (IGFBP1) using HepaRG (AID 2283508)
Outline: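 HepaRG cells, plated 48 h then switched to serum-free induction medium, exposed in duplicate for 48 h to 8-point half-log series from 100 uM in 0.5% DMSO. mRNA measured by qRT-PCR, normalized to ACTB/GAPDH/POLR2A; bidirectional fit versus DMSO.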

[8] = read-out: Interleukin 6 (IL6), IL6 (gene 3569); test: LTEA_HepaRG_IL6: Life Technologies and Expression Analysis (LTEA) Assay for Interleukin 6 (IL6) using HepaRG (AID 2283509)
Outline: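 HepaRG, ~100,000 cells/well, 48 h pre-culture; serum-free induction medium; cmpd 8-pt half-log from 100 uM, 0.5% DMSO, duplicate, 48 h. Lysis in RLT, TaqMan qRT-PCR; gain or loss vs DMSO.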

[9] = read-out: Interleukin 6 Receptor (IL6R), IL6R (gene 3570); test: LTEA_HepaRG_IL6R: Life Technologies and Expression Analysis (LTEA) Assay for Interleukin 6 Receptor (IL6R) using HepaRG (AID 2283510)
Outline: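 Differentiated human HepaRG cells, plated 48 h then switched to serum-free induction medium, were dosed in duplicate for 48 h at eight half-log concentrations up to 100 uM in 0.5% DMSO. IL6R mRNA quantified by qRT-PCR, normalized to ACTB/GAPDH/POLR2A; bidirectional fit versus DMSO.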

[10] = read-out: Potassium channel subfamily K member 1 (KCNK1), KCNK1 (gene 3775); test: LTEA_HepaRG_KCNK1: Life Technologies and Expression Analysis (LTEA) Assay for Potassium channel subfamily K member 1 (KCNK1) using HepaRG (AID 2283511)
Outline: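 Gain or loss of KCNK1 mRNA is the read-out, quantified by qRT-PCR against three housekeeping genes after 48 h chemical treatment of human HepaRG liver cells. Concentrations ran from 100 uM downward in half-log steps, vehicle 0.5% DMSO.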

[11] = read-out: Keratin 19 (KRT19), KRT19 (gene 3880); test: LTEA_HepaRG_KRT19: Life Technologies and Expression Analysis (LTEA) Assay for Keratin 19 (KRT19) using HepaRG (AID 2283512)
Outline: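 Differentiated HepaRG cells in serum-free induction medium, exposed 48 h in duplicate to 8 half-log concentrations up to 100 uM in 0.5% DMSO. KRT19 mRNA by qRT-PCR, normalized to ACTB, GAPDH, POLR2A; bidirectional fit vs DMSO.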

[12] = read-out: JUN Transcription Factor, JUN (gene 3725); test: LTEA_HepaRG_JUN: Life Technologies and Expression Analysis (LTEA) Assay for JUN Transcription Factor using HepaRG (AID 2283513)
Outline: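 Differentiated HepaRG cells were exposed to chemicals for 48 h in serum-free induction medium, 8 concentrations from 100 uM in half-log steps, 0.5% DMSO vehicle, in duplicate. JUN mRNA was quantified by TaqMan qRT-PCR, normalized to ACTB, GAPDH, POLR2A.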

[13] = read-out: Lipase C (LIPC), LIPC (gene 3990); test: LTEA_HepaRG_LIPC: Life Technologies and Expression Analysis (LTEA) Assay for Lipase C (LIPC) using HepaRG (AID 2283514)
Outline: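 Read-out is LIPC transcript level by TaqMan qRT-PCR, normalized to three housekeeping genes, after 48 h chemical treatment of human HepaRG liver cells. Curves span eight concentrations topping at 100 uM; activity in either direction scored relative to 0.5% DMSO.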

[14] = read-out: matrix metalloproteinase-10 (MMP10), MMP10 (gene 4319); test: LTEA_HepaRG_MMP10: Life Technologies and Expression Analysis (LTEA) Assay for matrix metalloproteinase-10 (MMP10) using HepaRG (AID 2283517)
Outline: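 Gain or loss of MMP10 mRNA is fitted relative to the 0.5% DMSO vehicle. The human hepatic line HepaRG receives a 48-hour serum-free exposure, in duplicate, with a maximum concentration of 100 uM.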

[15] = read-out: MYC, MYC (gene 4609); test: LTEA_HepaRG_MYC: Life Technologies and Expression Analysis (LTEA) Assay for MYC using HepaRG (AID 2283518)
Outline: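 Differentiated HepaRG cells exposed 48 h in serum-free induction medium to 8 concentrations (top 100 uM, half-log steps; 0.5% DMSO), duplicate. MYC mRNA measured by Fluidigm qRT-PCR, normalized to ACTB, GAPDH, POLR2A; bidirectional fit versus DMSO.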

[16] = read-out: matrix metalloproteinase-3 (MMP3), MMP3 (gene 4314); test: LTEA_HepaRG_MMP3: Life Technologies and Expression Analysis (LTEA) Assay for matrix metalloproteinase-3 (MMP3) using HepaRG (AID 2283519)
Outline: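 HepaRG, human; 48 h dosing, 8 conc. (max 100 uM, half-log), duplicate, 0.5% DMSO. Readout: MMP3 transcript by Fluidigm TaqMan qRT-PCR, ACTB/GAPDH/POLR2A-normalised. Gain or loss fitted vs DMSO.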

[17] = read-out: Paternally Expressed 10 (PEG10), PEG10 (gene 23089); test: LTEA_HepaRG_PEG10: Life Technologies and Expression Analysis (LTEA) Assay for Paternally Expressed 10 (PEG10) using HepaRG (AID 2283520)
Outline: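 Differentiated HepaRG cells, plated 48 h then switched to serum-free induction medium, were exposed in duplicate for 48 h to eight half-log concentrations topping at 100 uM in 0.5% DMSO. PEG10 mRNA was quantified by TaqMan qRT-PCR, normalised to ACTB, GAPDH and POLR2A.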

[18] = read-out: Nuclear factor NF-kappa-B p105 subunit (Homo sapiens) (UniProt P19838); test: LTEA_HepaRG_NFKB1: Life Technologies and Expression Analysis (LTEA) Assay for Nuclear Factor Kappa B Subunit 1 (NFKB1) using HepaRG (AID 2283521)
Outline: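 HepaRG, 48 h exposure; 8-pt half-log series from 100 uM in 0.5% DMSO; duplicates. Readout: NFKB1 mRNA by qRT-PCR (Fluidigm arrays), housekeeping-normalized. Gain/loss fit vs DMSO baseline.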

[19] = read-out: MicroRNA 122 (MIR122), gene 406906; test: LTEA_HepaRG_MIR122: Life Technologies and Expression Analysis (LTEA) Assay for MicroRNA 122 (MIR122) using HepaRG (AID 2283516); also: the transcript read is the microRNA miR-122
Outline: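 Differentiated human HepaRG cells were exposed 48 h in serum-free induction medium to eight half-log concentrations (top 100 uM, 0.5% DMSO). Transcript level was measured by TaqMan qRT-PCR, normalized to ACTB, GAPDH and POLR2A, and fitted bidirectionally versus DMSO.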

[20] = read-out: Lipoprotein lipase (LPL), LPL (gene 4023); test: LTEA_HepaRG_LPL: Life Technologies and Expression Analysis (LTEA) Assay for Lipoprotein lipase (LPL) using HepaRG (AID 2283515)
Outline: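 Read-out is LPL transcript level by qRT-PCR, normalized to three housekeeping genes and fitted bidirectionally against the DMSO control. Human HepaRG cells received chemicals for 48 h at up to 100 uM.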

Measured: AC50

Sequence of Nuclear factor NF-kappa-B p105 subunit (Homo sapiens) (P19838 whole entry, looked up): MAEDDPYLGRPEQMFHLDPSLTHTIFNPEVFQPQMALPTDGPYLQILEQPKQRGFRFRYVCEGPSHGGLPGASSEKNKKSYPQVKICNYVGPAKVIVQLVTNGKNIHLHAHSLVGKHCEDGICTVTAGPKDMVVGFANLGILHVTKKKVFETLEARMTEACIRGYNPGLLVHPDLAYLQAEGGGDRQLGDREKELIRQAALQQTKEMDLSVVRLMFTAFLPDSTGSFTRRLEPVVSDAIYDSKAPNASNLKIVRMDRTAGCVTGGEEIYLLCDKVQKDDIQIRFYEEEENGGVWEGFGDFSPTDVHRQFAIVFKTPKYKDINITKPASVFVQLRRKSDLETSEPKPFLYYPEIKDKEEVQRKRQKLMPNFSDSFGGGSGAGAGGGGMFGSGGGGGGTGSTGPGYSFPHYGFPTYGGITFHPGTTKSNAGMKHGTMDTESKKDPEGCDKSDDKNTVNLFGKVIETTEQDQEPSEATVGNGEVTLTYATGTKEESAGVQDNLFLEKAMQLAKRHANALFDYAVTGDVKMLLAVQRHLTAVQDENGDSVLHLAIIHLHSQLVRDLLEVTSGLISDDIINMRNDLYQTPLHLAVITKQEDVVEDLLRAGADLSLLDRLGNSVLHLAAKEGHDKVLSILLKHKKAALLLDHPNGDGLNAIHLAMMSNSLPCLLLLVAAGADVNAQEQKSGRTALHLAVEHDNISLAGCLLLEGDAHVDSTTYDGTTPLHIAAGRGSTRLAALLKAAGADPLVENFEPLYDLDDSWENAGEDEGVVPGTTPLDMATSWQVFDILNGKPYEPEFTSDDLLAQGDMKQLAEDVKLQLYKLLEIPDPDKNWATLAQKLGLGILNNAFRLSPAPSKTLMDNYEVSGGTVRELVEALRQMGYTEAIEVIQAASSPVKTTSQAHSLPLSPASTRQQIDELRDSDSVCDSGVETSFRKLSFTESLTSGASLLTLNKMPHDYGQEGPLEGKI
Sequence of Hypoxia-inducible factor 1-alpha (Homo sapiens) (Q16665 whole entry, looked up): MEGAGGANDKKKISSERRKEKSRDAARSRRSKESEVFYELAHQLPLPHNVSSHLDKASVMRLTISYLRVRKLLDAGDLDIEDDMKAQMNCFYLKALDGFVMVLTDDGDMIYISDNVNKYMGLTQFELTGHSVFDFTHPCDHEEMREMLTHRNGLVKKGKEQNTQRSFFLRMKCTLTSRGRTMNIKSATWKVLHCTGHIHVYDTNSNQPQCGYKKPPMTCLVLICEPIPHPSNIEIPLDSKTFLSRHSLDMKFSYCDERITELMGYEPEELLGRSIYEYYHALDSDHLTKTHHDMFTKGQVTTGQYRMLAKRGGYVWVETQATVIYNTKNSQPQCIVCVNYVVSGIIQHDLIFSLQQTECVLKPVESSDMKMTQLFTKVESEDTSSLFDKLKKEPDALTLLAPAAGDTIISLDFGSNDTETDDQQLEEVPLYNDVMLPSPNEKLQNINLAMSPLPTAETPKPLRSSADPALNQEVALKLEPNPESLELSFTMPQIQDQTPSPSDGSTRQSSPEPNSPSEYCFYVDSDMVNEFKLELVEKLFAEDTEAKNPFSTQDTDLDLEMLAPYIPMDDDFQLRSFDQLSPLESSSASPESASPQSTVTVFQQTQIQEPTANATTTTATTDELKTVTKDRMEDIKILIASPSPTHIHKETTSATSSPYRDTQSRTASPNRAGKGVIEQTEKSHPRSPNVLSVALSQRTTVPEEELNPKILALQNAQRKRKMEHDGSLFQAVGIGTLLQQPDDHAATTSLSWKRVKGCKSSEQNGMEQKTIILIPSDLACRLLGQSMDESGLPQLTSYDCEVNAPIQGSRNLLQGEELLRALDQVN

O=C(N[C@H](c1ccccc1)[C@@H]1CN2CCC1CC2)c1c(Cl)ccc(C(F)(F)F)c1Cl
inactive: [2] | [4] | [9] | [13]
active: [1] 73.8 µM | [3] 72.8 µM | [5] 46.2 µM | [6] 66.6 µM | [7] 34.8 µM | [8] 74.8 µM | [10] 59.7 µM | [11] 12 µM | [12] 82.4 µM | [14] 69.4 µM | [15] 68.4 µM | [16] 73.6 µM | [17] 26.8 µM | [18] 71.5 µM

CC(O)CCO (configuration not stated)
not listed: [10] | [20]
inactive: all other assays above

OCCCBr
not listed: [10] | [19] | [20]
inactive: all other assays above

O=C(Oc1ccc(Br)cc1)N1CCN2CCC1CC2
active: [20] 74.4 µM
not listed: [19]
inactive: all other assays above
